Hits are enriched below; roughly 1.8% of the tested compounds scored in any of these assays.
ABCB6 inh MLPCN = blocks the human ABCB6 transporter; 360,000 compounds, 0.19% hits; Q9NP58; fluorescence ratio to DMSO, % at 10 µM; AID 602162; K562-ABCB6 porphyrin accumulation, flow cytometry, 1 h; stronger effect = lower value;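 active means fluorescence ratio to DMSO below 75%, the collection mean minus 3 SD; inconclusive means too few cells collected in the well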;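 further: signal is porphyrin accumulated inside mitochondria; 100% equals median channel fluorescence of DMSO control wells; lower ratio means ABCB6 inhibition with less porphyrin fluorescence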
Target sequence (Q9NP58 whole entry, looked up): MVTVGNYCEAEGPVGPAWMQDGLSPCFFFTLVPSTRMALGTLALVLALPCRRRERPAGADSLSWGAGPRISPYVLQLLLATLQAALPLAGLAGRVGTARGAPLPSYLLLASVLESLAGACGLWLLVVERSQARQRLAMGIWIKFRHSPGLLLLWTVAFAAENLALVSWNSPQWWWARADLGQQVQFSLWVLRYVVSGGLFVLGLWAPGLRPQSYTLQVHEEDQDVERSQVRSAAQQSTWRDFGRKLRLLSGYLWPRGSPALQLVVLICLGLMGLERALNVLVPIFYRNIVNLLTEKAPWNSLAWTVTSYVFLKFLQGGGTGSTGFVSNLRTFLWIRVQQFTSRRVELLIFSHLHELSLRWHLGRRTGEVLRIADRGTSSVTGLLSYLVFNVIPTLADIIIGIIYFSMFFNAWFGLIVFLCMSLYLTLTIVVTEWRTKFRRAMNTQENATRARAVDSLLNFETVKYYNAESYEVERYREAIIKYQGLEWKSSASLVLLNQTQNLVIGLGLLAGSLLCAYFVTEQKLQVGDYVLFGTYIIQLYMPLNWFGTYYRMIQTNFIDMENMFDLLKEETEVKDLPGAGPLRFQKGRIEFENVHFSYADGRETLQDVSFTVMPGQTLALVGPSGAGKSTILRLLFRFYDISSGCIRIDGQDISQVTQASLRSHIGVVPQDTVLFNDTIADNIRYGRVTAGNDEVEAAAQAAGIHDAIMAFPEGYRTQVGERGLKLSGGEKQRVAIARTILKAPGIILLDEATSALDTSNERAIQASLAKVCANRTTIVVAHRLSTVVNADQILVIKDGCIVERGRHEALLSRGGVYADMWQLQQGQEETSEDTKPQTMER
Myeloid diff MLP = myeloid differentiation induction | 360,000 compounds, 1% hits | calls only at 10 µM | ER-HoxA9 myeloid progenitors, lysozyme-GFP differentiation, flow cytometry | AID 624256;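 active means normalized GFP-positive differentiation at or above the plate's own cutoff, the solvent-only control mean plus 3 SD; inconclusive means no clear call, values can overlap the other calls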;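 further: cells exposed to compound for four days before flow analysis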
Exocytosis inh = blocks lytic granule exocytosis. TALL-104 LAMP-1 surface exposure, flow cytometry; cells stimulated with thapsigargin and PMA. 360,000 compounds, 0.66% hits. inhibition, % at 10 µM;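 active means inhibition above about 55%, limit read from the data; inconclusive means no clear call, values can overlap the other calls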
* marks the source's active call; other numbers are inactive results; i = inactive; ? = inconclusive; + = active, no number.

SMILES | ABCB6 inh MLPCN | Myeloid diff MLP | Exocytosis inh
COC(=O)C(CC(=O)c1ccc(Br)cc1)n1nc(C)cc1C (centres undefined) | 96.0 | i | 36.8
N#Cc1c([N+](=O)[O-])cc([N+](=O)[O-])cc1S(=O)(=O)Cc1ccccc1 | 104.0 | ? | -1.4
CCN(CC)c1nc2c(c(=O)n(C)c(=O)n2C)n1CCCc1ccccc1 | 101.0 | i | 54.4
O=C(CCS(=O)(=O)c1ccccc1)Nc1nc(-c2cccs2)cs1 | 95.0 | + | -0.6
CC(C)Oc1ccc(S(=O)(=O)N2CCOCC2)cc1NC(=O)CSC(=S)N1CCCC1 | 98.0 | + | 10.3
CN(C)CCCNc1cc(C(C)(C)C)nc2c(-c3ccc(Cl)cc3)cnn12 | 84.0 | i | 65.4*
CCC(C)c1ccccc1NC(=O)C(C)OC(=O)c1ccco1 (centres undefined) | 96.0 | i | 0.9
O=C(CCN1CCC2CCC(C2)C1)c1ccccc1 (centres undefined) | 97.0 | i | -30.5
Cc1ccccc1Nc1nc(N)nc(COC(=O)c2ccco2)n1 | 102.0 | i | 2.7
COC(=O)c1c(C(=O)OC)c(-c2ccc(OC)cc2)n2c1CS(=O)(=O)C2 | 99.0 | i | -15.8
CSc1nsc(/C=C/Nc2ccc(C)c(C)c2)c1C#N | 122.0 | i | 3.9
O=[N+]([O-])c1ccc(NN=Cc2ccccc2)nc1 | 97.0 | i | -4.0
Cc1ccc(/C=C/C(=O)NC2CCCCCCC2)o1 | 96.0 | i | 58.0*
CC(C)(C)S(=O)(=O)N1Cc2cc(CO)cc(CCO)c2[C@@H]1CCO | 103.0 | i | -3.7
Cc1ccc(Cc2c(-c3cccc(Br)c3)nc3c(C)cc(Br)cn23)cc1 | 109.0 | i | -6.3
Cn1cc(S(=O)(=O)NC[C@H]2O[C@@H](n3cnc4c(N)ncnc43)[C@H](O)[C@@H]2O)cn1 | 105.0 | + | 0.0
CCOC(=O)C1=C(CSc2nc(-c3ccccc3)ccc2C#N)OC(N)=C(C#N)C1c1ccc(OC)cc1 (centres undefined) | 430.0 | + | 74.6*
COc1ccc(Cl)cc1CN1C(=O)C(Cc2ccccc2)ON=C1C (centres undefined) | 96.0 | i | -2.7
CC(=O)OCCN1c2ccccc2Sc2cnccc21 | 91.0 | i | -3.4
O=C(NC(=S)NCCN1CCOCC1)c1ccccc1 | 99.0 | i | 5.3
COC(=O)c1ccc(/C=C2\SC(=S)N(CCCC(=O)N3CCOCC3)C2=O)cc1 | 103.0 | i | 0.4
Oc1ccc(C[C@@H]2CNCCN2CC2CCCCC2)cc1 | 98.0 | i | -0.9
CC(C)NC(=O)c1cc(C2CCCCN2S(=O)(=O)c2cccs2)on1 (centres undefined) | 97.0 | i | 1.0
CCCNCc1cc(OC)c(OCCC)cc1Cl | 104.0 | + | -0.1
Cc1cc(=O)oc2c3c(cc(OCC(=O)NC(Cc4ccc(Cl)cc4)C(=O)O)c12)OC(C)(C)CC3 (centres undefined) | 105.0 | i | 4.8
SMILES | ABCB6 inh MLPCN | Myeloid diff MLP | Exocytosis inh
CCC(=O)NC(c1cc(Cl)c2ccccc2c1O)C(C)C (centres undefined) | 95.0 | + | 4.2
Cc1cn(CC(=O)N[C@H](C)c2cccc3ccccc23)c(=O)[nH]c1=O | 100.0 | i | -5.0
COCc1cc(C)nc(SCC(=O)Nc2ccccc2N2CCOCC2)c1C#N | 96.0 | i | -13.1
Cc1ccccc1-n1c(=O)n(Cc2ccc(C(=O)O)cc2)c(=O)c2[nH]cnc21 | 96.0 | i | -7.3
CC1CCc2nc(N)c(C#N)c(-c3ccncc3)c2C1 (centres undefined) | 93.0 | + | -4.9
COc1ccccc1CNc1nc(Nc2ccc(C)cc2C)c2sccc2n1 | 95.0 | i | 0.9
CCc1nnc(NS(=O)(=O)c2ccc(NC(=S)NC(=O)/C=C/c3ccc(C(C)C)cc3)cc2)s1 | 97.0 | i | 90.5*
NNC(=O)c1cc2c(s1)CCCCCC2 | 112.0 | + | -3.8
CCN(CC)c1ccc2cc(C(=O)c3cccs3)c(=O)oc2c1 | 321.0 | + | -4.0
C(=N\Nc1ncnc2nc[nH]c12)/c1cccs1 | 100.0 | i | 0.0
CCOC(=O)c1ccc(N2C(=O)C3CCCN3C2=S)cc1 (centres undefined) | 101.0 | i | -2.1
CC1=C(C(=O)Nc2ccc(C)cn2)C(c2cnn(C)c2)C2=C(CCCC2=O)N1 (centres undefined) | 99.0 | i | -4.3
OC(c1ccc(F)cc1)(C1CCCCC1)C(CN1CCOCC1)c1ccccc1 (centres undefined) | 96.0 | i | -11.1
C=CC[C@@H](CC(=O)N(CCO)Cc1ccccc1)C(=O)N[C@@H](C)COC(=O)[C@@H](CC=C)CC(=O)OC(C)(C)C | 99.0 | i | 63.6*
Cn1cccc1C(=O)NNC(=O)COc1ccccc1Cl | 97.0 | i | -0.7

From PubChem
